# LASV entry inh: blocks Lassa virus binding to or entry into cells; Lassa virus pseudotype entry inhibition, cell reporter; Potency, µM (titrated, usually from 37.9 µM), for the others: at the top dose activity change, negative = inhibition, actives largely listed as inhibitors; 1.2% of 300,000 active; calls by dose curve; tested in HEK293 cells; also: nearly all actives have a fitted effect of over 50% in size
# MARV entry inh: blocks Marburg virus binding to or entry into cells; Marburg virus pseudotyped entry inhibition, cell reporter; Potency, µM (titrated, usually from 37.8 µM), inactives show at the top dose activity change, negative = inhibition, actives largely listed as inhibitors; 1.8% of 300,000 active; calls by dose curve; tested in HEK293 cells
# Vaccinia mCherry: inhibitors of vaccinia virus infection (mCherry reporter signal) | AID 720579 | Potency, µM (doses to about 36.5 µM), inactives show at the top dose activity change, negative = inhibition, usual class: inhibitors | 0.63% of 310,000 active | Vaccinia virus mCherry reporter infection, fluorescence; calls by dose curve; tested in A549 cells; also: nearly all actives have a fitted effect of over 35% in size
# Vaccinia Venus: inhibitors of vaccinia virus (Venus reporter) | 0.46% of 330,000 active | Potency, µM (top dose mostly 36.5 µM), for inactives: top-dose activity change, negative = inhibition, usual class: inhibitors | Vaccinia virus Venus reporter expression, fluorescence; calls by dose curve; tested in A549 cells; also: nearly all actives have a fitted effect of over 30% in size
# FMDV inh: antivirals against foot and mouth disease virus; FMDV antiviral cell-based qHTS; Potency, µM (titrated, usually from 57.9 µM), inactives show at the highest dose activity change, negative = inhibition, actives largely listed as inhibitors; 1.2% of 410,000 active; AID 1159524; calls by dose curve; tested in HEK293T cells; also: read-out not given here; nearly all actives have a fitted effect of over 45% in size
# Starred values were filed as active, the others as inactive; i = inactive; ? = inconclusive; · = not tested or not shown; [ ] = dose if it differs, or a comment. In the library only some 3.2% were active in any assay of this set; here they are far more common. % is scaled to controls: 0 for no effect and ±100 for the full control effect; potency is read from the fitted curve at half-maximal effect.
SMILES,LASV entry inh,MARV entry inh,Vaccinia mCherry,Vaccinia Venus,FMDV inh
COc1ccc(NC(=O)COC(=O)CCOc2ccccc2C)cc1Cl,7%,-5%[46.1 µM],-23%,-5%,10%
Oc1ccccc1-c1cc(-c2ccccc2)no1,?,?,·,-8%,10%
Cc1c(C(=O)NCCc2ccccc2)oc2ccc(S(=O)(=O)N3CCC4(CC3)OCCO4)cc12,23µM*,?,-11%,-13%,?
Cc1ccc(C(=O)N2CCc3cc(CNC(=O)c4ccnn4C)ccc32)cc1,?,·,-16%,?,?
Cc1nc2c(ccc3nc(NC(=O)C(c4ccccc4)c4ccccc4)sc32)s1,7%,-6%,?,?,13µM*
CCN(c1ccccc1)S(=O)(=O)c1nnc(NC(=O)c2ccccc2OC)s1,?,·,-16%,-9%,1%
O=[N+]([O-])c1ccc(SNc2ccccc2)c([N+](=O)[O-])c1,-20%[46.1 µM],?,-4%,-13%,-13%
CCOC(=O)c1c(NC(NC(=O)C(C)C)C(Cl)(Cl)Cl)sc2c1CCC2 (configuration not stated),?,11µM*,-15%,-15%,?
CCN1CCN(c2ccc(S(=O)(=O)N3CCOCC3)cc2NC(=O)/C=C/c2ccc(C)cc2)CC1,-24%,?,-28%,-15%,-20%
O=C(CSc1nnc(-c2ccncc2)n1Cc1ccco1)Nc1ccccc1Cl,2%,5%,i,-14%,-8%
NC1CCc2ccc([N+](=O)[O-])cc21 (configuration not stated),·,·,6%,-14%,·
Cc1cc(C)cc(C(=O)NCCc2csc(-c3ccc(C(F)(F)F)cc3)n2)c1,-17%[46.1 µM],·,-13%,-7%,-23%
COc1ccc(-n2cc(CNC3CCN(C)CC3)c(-c3cccc(F)c3)n2)cc1,11µM*,3.2µM*,?,?,6%
COC(=O)C1CN(C#N)N(c2ccc(Cl)cc2)C12c1ccccc1-c1ccccc12 (configuration not stated),11µM*,?,?,?,3.5µM*
CCOC(=O)c1c(C)oc2c(F)c(F)c(F)c(F)c2c1=O,?,?,·,-29%,11µM*
CCCCN=C1NN=C(c2ccc3c(c2)OCCO3)CS1,7.9µM*,?,-15%,-14%,?
COCCn1nnnc1C(c1ccc(C)cc1)N1CCN(Cc2ccc3c(c2)OCO3)CC1 (configuration not stated),1%,?,-20%,-16%,-11%
Cc1nc(N=Nc2cc(S(=O)(=O)O)c3cc([N+](=O)[O-])cc(S(=O)(=O)O)c3c2)c(COP(=O)(O)O)c(C=O)c1O,?,20µM*,-2%,-11%,-23%
CCOC(=O)c1oc2ccc(CNCCO)c(Cl)c2c1C,-2%,?,-3%,-11%,10%
CCCCC(=O)N(Cc1ccc(-c2ccccc2-c2nn[nH]n2)cc1)[C@@H](C(=O)O)C(C)C,·,·,i,-17%,3%
CCOc1ccc(-c2nnc(SCC(=O)Nc3ccc4c(c3)c3ccccc3n4CC)n2N)cc1,?,12µM*,·,·,-23%
CCOC(=O)c1c(-n2c(C)cc(C=O)c2C)sc2c1CCCC2,9.2µM*,12µM*,·,·,0%
COc1cc(SC)ccc1C(=O)Nc1ncc(C)s1,?,1.5µM*,·,·,10µM*
O=C1CCCCC1Nc1ccc2ccccc2c1 (configuration not stated),?,3.5µM*,?,-17%,26%
CC1=CN2C(=N)/C(=C/c3ccc(Sc4ccc(C)cc4)o3)C(=O)N=C2S1,1%,-21%,?,-24%,?
SMILES,LASV entry inh,MARV entry inh,Vaccinia mCherry,Vaccinia Venus,FMDV inh
O=C(/C(=C/c1ccc(Cl)cc1)c1nc2ccccc2[nH]1)c1ccccc1,4.1µM*,?,?,?,?
COc1ccccc1CN1CCN(C2CCN(C(=O)NC(C)C)CC2)C(=O)C1=O,?,·,-2%,-1%,-16%
CC(C)(C)C(=O)Nc1ccc(NC(=O)c2ccco2)nc1,?,?,-8%,-6%,6.3µM*
CCOc1ccc(/C=N/n2c(SC)nnc(C(C)(C)C)c2=O)cc1,10µM*,-3%,·,17%,-4%
Cc1cc(C(=O)Nc2ccc(Cl)c(S(=O)(=O)N3CCOCC3)c2)c2ccccc2n1,·,·,·,·,-29%
CCOC(=O)N1C/C(=C\c2ccccc2)C(=O)/C(=C/c2ccccc2)C1,·,·,?,?,20µM*
CCOP(=O)(OCC)c1nc(-c2ccc(Cl)cc2Cl)oc1N1CCCCC1,6.3µM*,?,-1%,-24%,-20%
